PubChem BioAssay (NCATS)
Results filed as inconclusive are left out. Activity calls are given as the source filed them. Unless noted, the call rests on the fitted dose curve; in most records, active means well fitted curve in the direction sought with a large enough effect; inconclusive means small, poorly fitted or top-dose-only effect, or another doubt; inactive means no such curve, though single readings can be large; an effect the other way counts as inactive or inconclusive.

Experiments:
[1] = system: CAOV3; assay: Primary qHTS to identify gynecologic anti-cancer compounds using libraries of approved drugs and bioactive compounds (AID 1345084); details: Gynecologic cancer cell panel viability, ATPlite luminescence, 48 h; series mostly up to 57.5 µM; further: on the % scale 0 is the no-effect control and ±100 the full control effect; nearly all actives have a fitted effect of over 55% in size
Procedure, shortened: (§1)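 Measured: luminescence after ATPlite addition (15 min, RT). Exposure: 48 h, 37 C, 5% CO2.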

[2] = system: CASKI; assay: as above; details: Gynecologic cancer cell panel viability, ATPlite luminescence, 48 h; series mostly up to 57.5 µM
Procedure, shortened: as §1

[3] = system: Es-2; assay: as above; details: Gynecologic cancer cell panel viability, ATPlite luminescence, 48 h; series mostly up to 57.5 µM
Procedure, shortened: as §1

[4] = system: HeLa; assay: as above; details: Gynecologic cancer cell panel viability, ATPlite luminescence, 48 h; series mostly up to 57.5 µM
Procedure, shortened: as §1

[5] = system: Hek293T; assay: as above; details: Gynecologic cancer cell panel viability, ATPlite luminescence, 48 h, control line for the selectivity index; series mostly up to 57.5 µM
Procedure, shortened: as §1

[6] = system: JEG-3; assay: as above; details: Gynecologic cancer cell panel viability, ATPlite luminescence, 48 h; series mostly up to 57.5 µM
Procedure, shortened: as §1

[7] = system: OV90; assay: as above; details: Gynecologic cancer cell panel viability, ATPlite luminescence, 48 h; series mostly up to 57.5 µM
Procedure, shortened: as §1

[8] = system: PA-1; assay: as above; details: Gynecologic cancer cell panel viability, ATPlite luminescence, 48 h; series mostly up to 57.5 µM
Procedure, shortened: as §1

[9] = system: SKOV3; assay: as above; details: Gynecologic cancer cell panel viability, ATPlite luminescence, 48 h; series mostly up to 57.5 µM
Procedure, shortened: as §1

[10] = system: Tov-21-G; assay: as above; details: Gynecologic cancer cell panel viability, ATPlite luminescence, 48 h; series mostly up to 57.5 µM
Procedure, shortened: as §1

[11] = system: Tov112D; assay: as above; details: Gynecologic cancer cell panel viability, ATPlite luminescence, 48 h; series mostly up to 57.5 µM
Procedure, shortened: as §1

[12] = Drug repurposing screens with cells derived from glioblastoma tumor samples (AID 1345199); details: GBM patient neurospheres viability, ATP luminescence, 48 h; further: nearly all actives have a fitted effect of over 40% in size; further: potency means the concentration at half of the fitted maximal effect; on activity, negative = cell killing: on the % scale 0 is the no-effect control and ±100 the full control effect
Procedure, shortened: (§2)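 Four patient lines of CD133+ GBM neurospheres were screened at several concentrations; hits were retested in those lines plus three slower-growing GBM lines, using 48-hour treatment and ATP-based viability.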

[13] = system: astro; assay: as above; details: viability, ATP luminescence, 48 h; series mostly up to 45.9 µM
Procedure, shortened: as §2

[14] = target: Nuclear receptor subfamily 1 group I member 2 (Rattus norvegicus) (UniProt Q9R1A7); assay: qHTS assay for small molecule activators of the rat pregnane X receptor (rPXR) signaling pathway (AID 651751; call rule not given here; further: 0% is about no effect); details: rPXR reporter cells, luciferase (One-Glo), 24 h
[15] = qHTS assay for small molecule activators of the human pregnane X receptor (PXR) signaling pathway (AID 720659; call rule not given here; further: 0% is about no effect)
[16] = qHTS assay to identify inhibitors of the type 1 interferon - major histocompatibility complex class I in skeletal muscle: Counter screen cell viability and HiBit confirmation (AID 1347412); details: iHSKM muscle cells + IFN-b, HiBiT or CellTiter-Glo, 24 h; Potency: HiBiT unless noted; Viability, at 45.9 µM (top of the series); further: nearly all actives have a fitted effect of over 60% in size; further: potency means the concentration at half of the fitted maximal effect
Procedure, shortened: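 Myoblasts (C25cl48, HLA-B HiBiT) seeded in medium without dexamethasone, IFN-b 4 ng/ml added except unstimulated columns; 1 hr later compounds pinned (12-pt 1:3, top 46 uM final). Incubated 24 hrs, lysed 10 min, luminescence measured.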

[17] = at 20 µM (top of the series), tumour line C
[18] = at 21.2 µM (top of the series), tumour line B
[19] = at 45.9 µM (top of the series), tumour line B
[20] = at 45.9 µM (top of the series), tumour line D
[21] = at 46 µM (top of the series), tumour line A
[22] = at 46.1 µM (top of the series), tumour line C

Sequence of Nuclear receptor subfamily 1 group I member 2 (Rattus norvegicus) (Q9R1A7 whole entry, looked up): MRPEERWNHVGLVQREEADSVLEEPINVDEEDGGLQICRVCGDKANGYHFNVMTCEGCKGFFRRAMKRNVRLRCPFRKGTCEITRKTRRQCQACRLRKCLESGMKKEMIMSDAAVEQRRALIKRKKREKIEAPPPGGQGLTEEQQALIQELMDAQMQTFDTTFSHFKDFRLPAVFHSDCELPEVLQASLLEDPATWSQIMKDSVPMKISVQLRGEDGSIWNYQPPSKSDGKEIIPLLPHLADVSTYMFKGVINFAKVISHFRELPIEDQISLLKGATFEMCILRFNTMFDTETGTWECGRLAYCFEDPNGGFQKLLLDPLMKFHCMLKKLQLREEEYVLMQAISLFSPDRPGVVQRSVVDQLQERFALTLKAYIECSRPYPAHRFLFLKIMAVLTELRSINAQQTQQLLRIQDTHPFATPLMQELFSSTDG

CC1=C(C(=O)O)N2C(=O)[C@@H](NC(=O)[C@H](N)c3ccc(O)cc3)[C@H]2SC1
inactive: Potency [1] | Potency [2] | Potency [3] | Potency [4] | Potency [5] | Potency [6] | Potency [7] | Potency [8] | Potency [9] | Potency [10] | Potency [11] | activity, negative = cell killing [12, 17] -0.623% | activity, negative = cell killing [12, 18] -10.2% | activity, negative = cell killing ([12]; at 21.2 µM (top of the series), tumour line D) -21.8% | Potency [13]

Cc1cc(=O)n(-c2ccccc2)n1C
inactive: Potency [1] | Potency [2] | Potency [3] | Potency [4] | Potency [5] | Potency [6] | Potency [7] | Potency [8] | Potency [9] | Potency [10] | Potency [11] | activity, negative = cell killing [12, 19] -5.78% | activity, negative = cell killing [12, 20] 0.358% | activity, negative = cell killing [12, 21] -19.4% | activity, negative = cell killing [12, 22] -23.6% | Potency [13] | max response [14] 0.521% | outcome [15]

CCOC(=O)c1cccc(N)c1
inactive: Potency [1] | Potency [2] | Potency [3] | Potency [4] | Potency [5] | Potency [6] | Potency [7] | Potency [8] | Potency [9] | Potency [10] | Potency [11] | activity, negative = cell killing [12, 19] -17.6% | activity, negative = cell killing [12, 20] 2.11% | activity, negative = cell killing [12, 22] -0.117% | Potency [13]

CC(=O)OCC(=O)[C@@]1(OC(C)=O)[C@@H](C)C[C@H]2[C@@H]3C[C@H](F)C4=CC(=O)C=C[C@]4(C)[C@@]3(F)[C@@H](O)C[C@@]21C
inactive: Potency [1] | Potency [2] | Potency [3] | Potency [4] | Potency [5] | Potency [6] | Potency [7] | Potency [8] | Potency [9] | Potency [10] | Potency [11] | activity, negative = cell killing [12, 19] -11.4% | activity, negative = cell killing [12, 20] 4.06% | activity, negative = cell killing [12, 22] -10.3% | Potency [13] | Potency [16]

COc1ccc(C2C(=O)c3ccccc3C2=O)cc1
inactive: Potency [1] | Potency [2] | Potency [3] | Potency [4] | Potency [5] | Potency [6] | Potency [7] | Potency [8] | Potency [9] | Potency [10] | Potency [11] | activity, negative = cell killing [12, 19] -10.6% | activity, negative = cell killing [12, 20] -14.2% | activity, negative = cell killing [12, 22] -5.24% | Potency [13]

O=S1(=O)c2cccc3cccc(c23)N1CCCN1CCN(c2ccc(F)cc2)CC1
active: Potency ([12]; tumour line A) 12.6 µM
inactive: Potency [1] | Potency [2] | Potency [3] | Potency [4] | Potency [5] | Potency [6] | Potency [7] | Potency [8] | Potency [9] | Potency [10] | Potency [11] | activity, negative = cell killing [12, 19] -28.9% | Potency [13]

CCCCCC=CCC=CCCCCCCCC(=O)OCC
inactive: Potency [1] | Potency [2] | Potency [3] | Potency [4] | Potency [5] | Potency [6] | Potency [7] | Potency [8] | Potency [9] | Potency [10] | Potency [11] | activity, negative = cell killing [12, 19] -5.69% | activity, negative = cell killing [12, 20] -29.1% | activity, negative = cell killing [12, 22] -8.48% | Potency [13]

NCCc1ccn[nH]1
inactive: activity, negative = cell killing ([12]; at 21.3 µM (top of the series), tumour line A) -21.3%

C#C[C@]1(O)CC[C@H]2[C@@H]3CCc4cc(OC5CCCC5)ccc4[C@H]3CC[C@@]21C
active: Potency ([12]; tumour line B) 10 µM

C[C@]12C=CC(=O)C=C1CC[C@@H]1[C@@H]2[C@@H](O)C[C@@]2(C)[C@H]1CC[C@]2(O)C(=O)CO
inactive: Potency [16]

CC(C)n1nc(-c2cc3cc(O)ccc3[nH]2)c2c(N)ncnc21
active: Potency [16] 3.52 µM

CCCSS/C(CCO)=C(\C)N(C=O)Cc1cnc(C)nc1N
active: Potency [13] 22.4 µM
inactive: Potency [1] | Potency [2] | Potency [4] | Potency [5] | Potency [6] | Potency [7] | Potency [8] | Potency [9] | Potency [10] | Potency [11] | activity, negative = cell killing [12, 22] -24.8%

Cc1cc(N)c2cc(NC(=O)Nc3ccc4nc(C)cc(N)c4c3)ccc2n1
active: Potency [13] 35.5 µM
inactive: Potency [1] | Potency [2] | Potency [3] | Potency [4] | Potency [5] | Potency [6] | Potency [8] | Potency [9] | Potency [11]

Cc1c(C)n(CCN(C)C)c2ccc(C(=O)OCCN(C)C)cc12
active: Potency ([12]; tumour line A) 10 µM
inactive: Potency [1] | Potency [2] | Potency [3] | Potency [4] | Potency [5] | Potency [6] | Potency [10] | Potency [11] | activity, negative = cell killing [12, 22] -23.7% | Potency [13]

CN1CCN(CCCN2c3ccccc3Sc3ccc(S(=O)(=O)N(C)C)cc32)CC1
active: Potency ([12]; tumour line A) 7.94 µM
inactive: Potency [1] | Potency [2] | Potency [3] | Potency [4] | Potency [5] | Potency [6] | Potency [9] | Potency [10] | Potency [11] | activity, negative = cell killing [12, 17] 3.3% | activity, negative = cell killing [12, 18] -12.4% | Potency [13]

CCCCN1CCCC1C(=O)Nc1c(C)cc(C)cc1C (centres undefined)
inactive: Potency [1] | Potency [2] | Potency [3] | Potency [4] | Potency [5] | Potency [6] | Potency [8] | Potency [9] | Potency [10] | Potency [11] | activity, negative = cell killing [12, 19] -5.63% | activity, negative = cell killing [12, 20] -4.43% | activity, negative = cell killing [12, 22] -15.9%
active: Potency ([12]; tumour line A) 22.4 µM

C#C[C@]1(OC(C)=O)CC[C@H]2[C@@H]3CCC4=C[C@@H](OC(C)=O)CC[C@@H]4[C@H]3CC[C@@]21C
inactive: Potency [1] | Potency [2] | Potency [3] | Potency [5] | Potency [6] | Potency [7] | Potency [8] | Potency [9] | Potency [10] | Potency [11] | activity, negative = cell killing [12, 22] -26.2% | Potency [13]
active: Potency ([12]; tumour line A) 10 µM | Potency ([12]; tumour line D) 17.8 µM

CN(C)CC/C=C1\c2ccccc2Sc2ccc(Cl)cc21
active: Potency ([12]; tumour line A) 6.31 µM | Potency ([12]; tumour line D) 11.2 µM
inactive: Potency [1] | Potency [2] | Potency [3] | Potency [4] | Potency [5] | Potency [6] | Potency [8] | Potency [10] | activity, negative = cell killing [12, 22] -26.8%

Cc1c(C(C)C)c(=O)n(-c2ccccc2)n1C
inactive: Potency [1] | Potency [2] | Potency [4] | Potency [5] | Potency [6] | Potency [7] | Potency [8] | Potency [9] | Potency [10] | Potency [11] | activity, negative = cell killing [12, 19] -4.08% | activity, negative = cell killing [12, 20] -9.96% | activity, negative = cell killing [12, 21] -22.1% | activity, negative = cell killing [12, 22] -13.8%

CNCC[C@@H](Oc1ccccc1C)c1ccccc1
inactive: Potency [1] | Potency [2] | Potency [4] | Potency [5] | Potency [6] | Potency [7] | Potency [8] | Potency [11]

CN=C(NC#N)NCCSCc1csc(N=C(N)N)n1
inactive: Potency [1] | Potency [2] | Potency [3] | Potency [4] | Potency [6] | Potency [7] | Potency [8] | Potency [9] | Potency [10] | Potency [11] | activity, negative = cell killing [12, 19] -9.85% | activity, negative = cell killing [12, 20] 14.9% | activity, negative = cell killing [12, 21] -18.5% | activity, negative = cell killing [12, 22] -6.9% | Potency [13]
